From PubChem BioAssay AID463173 (ICCB-Longwood Screening Facility, Harvard Medical School, 2010)
Out of some 52,000 compounds screened, about 1,700 (3.3%) were called active. Many of the other results were omitted from the sample, so actives are more common in it than they were. Unmarked numbers belong to inactive results. No stated cut-off is given here; in the data, active means survival mostly below about 52% (no sharp cut-off); inactive means mostly above about 56%.

Tested on: Wild type
Experiment: S. aureus survival, RN4220 and DeltatarO strains – OD600, teichoic acid synthesis inhibitors, primary screen (AID 463173)
Conditions: S. aureus RN4220 wild type/DeltatarO growth, OD600, 18 h, active compounds read low, screened at 18.75 µg/mL (by protocol)

In order of falling survival:
1. Cc1ccccc1CNS(=O)(=O)c1csc(C(N)=O)c1  128%
2. CCOC(=O)c1cccc(NC(=O)C(C)n2c(C)c3cnn(-c4ccccc4)c(=O)c3c2C)c1 (centres undefined)  128%
3. CC(C)(C)c1ccc(S(=O)(=O)N2CCC(c3ccncc3)CC2)cc1  120%
4. Cc1ccc(Cl)cc1-n1ncc2c(N3CCN(Cc4ccccc4)CC3)ncnc21  120%
5. CC(=O)Nc1ccc(S(=O)(=O)N2CCC(C)CC2)cc1  112%
6. CCN(CC)C(=O)c1sc(NC(C)=O)c(C(=O)OC)c1C  108%
7. O=C(NCCc1ccc(Cl)cc1)c1ccc2c(c1)N(Cc1ccc(Cl)cc1)C(=O)CS2  98%
8. S=c1n(-c2ccccc2)cnn1CN1CCCCC1  96%
9. O=C(Nc1cc(-c2nc3ccccc3o2)ccc1Cl)c1sc2c([N+](=O)[O-])cccc2c1Cl  96%
10. CCc1noc(-c2ccc(N3CCC(C)CC3)c([N+](=O)[O-])c2)n1  93%
11. CCCc1ccc(OCC(=O)Nc2sc(C(=O)OCC)c(C)c2C(=O)OCC)cc1  92%
12. O=C(NCCc1ccccc1)c1ccc2c(c1)N(Cc1ccc(F)cc1)C(=O)CS2  88%
13. Cc1c(C(=O)OC(C)C)sc(NC(=O)C2c3ccccc3Oc3ccccc32)c1C(=O)OC(C)C  87%
14. CCn1cc(C(=O)N2CCN(c3cc(Cl)ccc3C)CC2)c(=O)c2cc(S(=O)(=O)N3CCOCC3)ccc21  86%
15. CCOc1ccc(CCNC(=O)c2nnc(Cc3cc(OC)c(OC)c(OC)c3)o2)cc1OCC  85%
16. CCc1ccc(NS(=O)(=O)c2ccc3[nH]cc(C(=O)N(C)Cc4ccco4)c(=O)c3c2)cc1  85%
17. COc1ccc(-c2nnn3c2nc(NCc2ccc(C)cc2)c2ccccc23)cc1  85%
18. CCOc1ccc(NC(=O)CC2C(=O)N(c3cccc(C)c3)C(=O)N2Cc2cccs2)cc1 (centres undefined)  85%
19. Cc1ccc(NC(=O)CSc2nnc(C)n3c2cc2sccc23)c(C)c1  84%
20. Cc1cccc(N2C(=O)C(CC(=O)Nc3cccc(F)c3)N(CCc3ccncc3)C2=O)c1 (centres undefined)  84%
21. O=C(CCc1ccccc1)NC1CC(=O)N(c2cccc(F)c2)C1 (centres undefined)  81%
22. COc1ccccc1C(=O)Nc1c(C(=O)NC(C)(C)C)oc2ccccc12  80%
23. COc1ccc(C(=O)Nc2c(C(=O)c3ccccc3)oc3ccccc23)cc1  75%
24. O=C(Cn1c(SCc2ccc(F)cc2)nc2cccnc21)Nc1ccccc1F  75%
25. COC(=O)c1c(NC(=O)COc2ccc(Cl)cc2)sc(C)c1C  73%
26. Cn1c(=O)c(=O)n(C)c2cc(NC(=O)c3cccc(F)c3)c(Cl)cc21  71%
27. Cc1ccc(CNC(=O)c2ccc3c(c2)N(Cc2cccc(Cl)c2)C(=O)CS3)cc1  70%
28. CCOC(=O)c1c(NC(=O)COc2cc(C)ccc2C(C)C)sc(C)c1C  67%
29. COc1ccc(OC)c(CNC(=O)Cc2ccc(NC(=O)N3CCSc4ncccc43)cc2)c1  64%
30. CC(CC(=O)Nc1ccc(Br)cc1F)S(=O)(=O)c1ccc2c(c1)NC(=O)CO2 (centres undefined)  63%
31. Cc1sc(NC(=O)C2c3ccccc3Oc3ccccc32)c(C(=O)OC(C)C)c1C  62%
32. CCc1ccc(NC(=O)CC2C(=O)N(c3ccc(Cl)cc3)C(=O)N2Cc2cccs2)cc1 (centres undefined)  47%
33. COc1ccc(Cn2c(SCC(=O)N3CCN(c4ccc(F)cc4)CC3)nc3ccccc32)cc1  45%
34. COc1cccc(-c2ccc3c(N)c(C(=O)c4ccc(Cl)cc4)sc3n2)c1  39%
35. COc1cccc(-c2ccc3c(N)c(C(=O)c4ccc(Br)cc4)sc3n2)c1  38%
36. COc1ccc2c(c1)CCc1c(C(=O)Nc3c(C)nn(Cc4ccccc4C)c3C)noc1-2  26%

In the case of COc1ccccc1C(=O)Nc1c(C(=O)c2ccccc2)oc2ccccc12, the survival is reported as -3% (active).
With CC(=O)Nc1ccc(S(=O)(=O)N2CCC(c3ccncc3)CC2)cc1 the survival was -6% (active).
O=C(NCCc1ccc(Cl)cc1)c1ccc2c(c1)N(Cc1ccc(F)cc1)C(=O)CS2 was tested, and the survival was 10% (active).
For Cc1sc(NC(=O)COc2ccc(C(C)(C)C)cc2)c(C(=O)OC(C)C)c1C, the survival was 10% (active).
CCOC(=O)c1c(NC(=O)COc2ccc(OC)cc2)sc(C(=O)N(CC)CC)c1C was tested, and the survival was -8% (active).
For CCN(CC)C(=O)c1sc(NC(=O)C2c3ccccc3Oc3ccccc32)c(C(=O)OC(C)C)c1C, the survival was 8% (active).
COc1cccc(-c2ccc3c(N)c(C(=O)c4ccc(F)cc4)sc3n2)c1 was tested, and the survival was 10% (active).
Cc1cccc(N2C(=O)C(CC(=O)Nc3cccc(F)c3)N(Cc3cccs3)C2=O)c1 (centres undefined) was tested, and the survival was 0% (active).
